# Data reported in the supplement of paper PMC8975748.
# Counter-ions that a name gives are not always drawn.
# Tested on: Saccharomyces cerevisiae BY4741 SeMeCo community
# Assay: z-score of subpopulation abundance vs DMSO median, subpopulation auxotrophic for UM; higher = larger share of this subpopulation than in DMSO controls
# Conditions: 10 µM; 24 h; SM minimal medium; subpopulation (auxotrophy): UM
# Protocol: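 Fluorescent four-plasmid SeMeCo (self-establishing metabolically cooperating S. cerevisiae BY4741 community; plasmids pH-mRuby2, pL-mWasabi, pU-eCFP, pM-TagRFP657) was grown 24 h in minimal SM medium with each Selleck FDA-approved drug at 10 µM in 384-well plates. Cells were fixed and imaged by high-content confocal microscopy. For each auxotrophic subpopulation (and the prototroph), a z-score gives the deviation from the DMSO vehicle-control population median.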
row,Compound,z-score of subpopulation abundance
1,COc1ccc(NS(=O)(=O)c2ccc(N)cc2)nn1 [Sulfamethoxypyridazine],0.13
2,O=C1C(=O)c2ccccc2C(O)=C1C1CCC(c2ccc(Cl)cc2)CC1 (stereo not given) [Atovaquone],0.03
3,C[C@]12CC[C@@H]3c4ccc(OC(=O)c5ccccc5)cc4CC[C@H]3[C@@H]1CC[C@@H]2O [Estradiol Benzoate],0.15
4,C[C@]12CCC(=O)C=C1[C@@H]1C[C@@H]1[C@H]1[C@@H]3[C@@H]4C[C@@H]4[C@@]4(CCC(=O)O4)[C@@]3(C)CC[C@@H]12 [Drospirenone],-0.14
5,CC[C@H](C)C(=O)O[C@H]1CCC=C2C=C[C@H](C)[C@H](CC[C@@H]3C[C@@H](O)CC(=O)O3)[C@H]21 [Mevastatin],0.52
6,Cc1cnc(NC(=O)C2=C(O)c3ccccc3S(=O)(=O)N2C)s1 [Meloxicam],-0.26
7,CC(=O)O[C@H]1C[C@@H]2CC[C@@H]3[C@H](CC[C@@]4(C)[C@H]3C[C@H]([N+]3(C)CCCCC3)[C@@H]4OC(C)=O)[C@@]2(C)C[C@@H]1N1CCCCC1 [Vecuronium Bromide],-0.59
8,COc1cc(C(C)=O)ccc1OCCCN1CCC(c2noc3cc(F)ccc23)CC1 [Iloperidone],-0.39
9,Cc1onc(-c2ccccc2)c1-c1ccc(S(N)(=O)=O)cc1 [Valdecoxib],-0.64
10,O=C(Nc1ccc(Oc2ccc(Cl)cc2)c(Cl)c1)c1cc(I)cc(I)c1O [Rafoxanide],-0.89
11,CC(=O)NC[C@H]1CN(c2ccc(N3CCOCC3)c(F)c2)C(=O)O1 [Linezolid],0.29
12,C#C[C@]1(O)CC[C@H]2[C@@H]3CCc4cc(O)ccc4[C@H]3CC[C@@]21C [Ethinyl Estradiol],-1.64
13,COc1ccc(CC2c3cc(OC)c(OC)cc3CC[N+]2(C)CCC(=O)OCCCCCOC(=O)CC[N+]2(C)CCc3cc(OC)c(OC)cc3C2Cc2ccc(OC)c(OC)c2)cc1OC (stereo not given) [Atracurium Besylate],-0.21
14,O=C([O-])CC(O)(CC(=O)[O-])C(=O)[O-].O=C([O-])CC(O)(CC(=O)[O-])C(=O)[O-].[Bi+3].[K+].[K+].[K+].[K+].[K+] [Bismuth Subcitrate Potassium],-2.69
15,CO[C@@H]1[C@@H](O[C@@H]2O[C@H](C)[C@@H](O[C@H]3C[C@@](C)(O)[C@@H](O)[C@H](C)O3)[C@H](N(C)C)[C@H]2O)[C@@H](CC=O)C[C@@H](C)[C@@H](O[C@H]2CC[C@H](N(C)C)[C@@H](C)O2)/C=C/C=C/C[C@@H](C)OC(=O)C[C@H]1OC(C)=O [Acetylspiramycin (ASPM)],-0.94
16,O=C1OC(CN2CCOCC2)CN1/N=C/c1ccc([N+](=O)[O-])o1 (stereo not given) [Furaltadone HCl],0.47
17,CCCC1CC(C(=O)NC(C(C)Cl)C2OC(SC)C(O)C(O)C2O)N(C)C1 (stereo not given) [Clindamycin alcoholate],-0.51
18,COc1ccc(CN2CCN(C(c3ccc(F)cc3)c3ccc(F)cc3)CC2)c(OC)c1OC [Lomerizine 2HCl],-0.33
19,CC(=O)OCC(CCn1cnc2cnc(N)nc21)COC(C)=O [Famciclovir],-0.68
20,CCCCC(=O)O[C@H]1CC[C@H]2[C@@H]3CCc4cc(O)ccc4[C@H]3CC[C@]12C [Estradiol valerate],0

row,Compound,z-score of subpopulation abundance
1,O=C1CC2(CCCC2)CC(=O)N1CCCCN1CCN(c2ncccn2)CC1 [Buspirone HCl],-1.32
2,CO/N=C(/C(=O)N[C@@H]1C(=O)N2C(C(=O)OCOC(=O)C(C)(C)C)=C(C)CS[C@H]12)c1csc(N)n1 [Cefetamet pivoxil hydrochloride],0.64
3,COc1ccnc(C[S+]([O-])c2nc3cc(-n4cccc4)ccc3[nH]2)c1C (stereo not given) [Ilaprazole],-1.96
4,C/C=C\c1ccc(O)c(OC)c1 [Isoeugenol],1.01
5,CC[N+](CC)(CC)CC [Tetraethylammonium bromide],0.12
6,C[C@@H]1O[C@@H]1P(=O)(O)O [Fosfomycin Disodium],-0.18
7,C[C@](N)(Cc1ccc(O)c(O)c1)C(=O)O [Methyldopa],-0.7
8,c1ccc2[nH]c(-c3cscn3)nc2c1 [Thiabendazole],-0.41
9,C[n+]1ccccc1/C=N/O [Pralidoxime chloride],1.18
10,CC(=O)OC1CC2(C)C(CC(O)C3C4(C)CCC(O)C(C)C4CCC32C)C1=C(CCC=C(C)C)C(=O)O (stereo not given) [Fusidine],-0.42
11,COc1ccc(Cl)cc1C(=O)NCCc1ccc(S(=O)(=O)NC(=O)NC2CCCCC2)cc1 [Glyburide (Glibenclamide)],-0.02
12,O=c1[nH]c(=O)n([C@H]2C[C@H](O)[C@@H](CO)O2)cc1/C=C/Br [Brivudine],0.16
13,CC(=O)OCC1=C(C(=O)O)N2C(=O)C(NC(=O)CSC(=NC(C)C)NC(C)C)C2SC1 (stereo not given) [Cefathiamidine],0.84
14,O=C1CCc2ccc(OCCCCN3CCN(c4cccc(Cl)c4Cl)CC3)cc2N1 [Aripiprazole],0.58
15,Cc1ncc([N+](=O)[O-])n1CC(O)CCl (stereo not given) [Ornidazole],-0.4
16,COc1cc(NS(=O)(=O)c2ccc(N)cc2)ncn1 [Sulfamonomethoxine],0.65
17,CO[C@@]1(NC(=O)C(C(=O)O)c2ccc(O)cc2)C(=O)N2C(C(=O)O)=C(CSc3nnnn3C)CO[C@@H]21 (stereo not given in full) [Latamoxef sodium],-0.41
18,Cc1ccc(Nc2c(F)cccc2Cl)c(CC(=O)O)c1 [Lumiracoxib],-0.4
19,C[C@]12CC[C@@H]3c4ccc(O)cc4C[C@@H](CCCCCCCCC[S+]([O-])CCCC(F)(F)C(F)(F)F)[C@H]3[C@@H]1CC[C@@H]2O (stereo not given in full) [Fulvestrant],0.53
20,NC(=O)[C@@H]1CC[C@@H]2CN1C(=O)N2OS(=O)(=O)O [Avibactam sodium],0.5
